Our source for the Potency values is PubChem BioAssay AID485313 (National Center for Advancing Translational Sciences (NCATS), 2010).

Structures are written as SMILES. The whole screen tested about 320,000 compounds, of which about 7,600 (2.4%) were called active. Entries that show only a call come without a potency. About 3% were inconclusive and are not listed. Calls come from the whole dose curve; as a rule, active = well fitted activation curve with a large enough effect; inconclusive = small, poorly fitted or top-dose-only effect; inactive = no such curve, though single readings can be large or run the other way. For the sample, actives were picked, then their nearest neighbours and some compounds at random.
Potency is the fitted concentration of half-maximal effect.

The test can be described thus: qHTS Assay for NPC1 Promoter Activators.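 For activation: reporter is driven by a mutant NPC1 promoter.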 Note: nearly all actives have a fitted effect of over 60% in size. The note with it: Huh7 NPC1 promoter luciferase reporter, 24 h; series mostly up to 9.22 µM. The gist of the method:
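Quantitative HTS used a cell-based reporter: Huh7 cells stably bearing the NPC1 promoter upstream of luciferase were treated with compounds for 24 h, and promoter activation was read as luminescence.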
As for `Cc1ccc(NS(=O)(=O)c2ccc3c(c2)CC(=O)N3)cc1Cl`, the Potency result was “inactive”.
As for `O=C(CCNC(=O)c1ccccc1Cl)NCc1ccco1`, the entry is “inactive”; as for `O=C(Nc1ncc([N+](=O)[O-])s1)C1COc2ccccc2O1` (configuration not stated), 3550 nM (active).
As for `COc1ccc(CNC(=O)c2cc(=O)c3c(C)cc(C)cc3o2)cc1`, the entry is “inactive”; as for `O=C(CN1CCN(c2ccc(Cl)cc2)CC1)N1CCCC1`, “inactive”.
For `Nc1nonc1-c1noc(-c2ccc(Br)o2)n1` the value was “inactive”; for `COc1ccc(NC(=O)C2COc3ccccc3O2)cc1` (configuration not stated), 2820 nM (active); for `CC(=O)c1ccc(NC(=O)CSC(=S)N2CCCC2)cc1`, “inactive”.
As for `O=S(=O)(NCc1ccccc1Br)c1ccccc1Br`, the Potency result is “inactive”.
As for `COc1ccc(OCc2cc(C(=O)N3CCCC3)no2)c2ccccc12`, the figure is 3160 nM (active).
As for `CCC(C)NC(=O)CCCc1ccccc1` (configuration not stated), the Potency result was “inactive”.
For `CC(=O)c1sc(N)nc1C` the value was “inactive”; for `C=CCc1c(C)nc2cc(-c3ccccc3)[nH]n2c1=O`, 1780 nM (active); for `Cc1ccc(NC(=O)C2CC(c3ccc(F)cc3)=NO2)cc1` (configuration not stated), “inactive”.
As for `Cc1ccc(S(=O)(=O)NCCC(=O)NCc2ccc(Cl)cc2)cc1C`, the entry is “inactive”.
For the molecule `CC(C)(C)c1ccc(/C=C/C(=O)Nc2ncccn2)cc1`, the Potency was 3980 nM (active).
Turning to `O=C(N/N=C/c1cccc(Br)c1)c1ccc(N2CCCC2=O)cc1`, the Potency entry is “inactive”.
On to `COC(=O)C1CCN(C(=O)c2cc(=O)[nH]c3ccccc23)CC1`, for which the Potency entry was “inactive”.
For `COCCn1c(=NC(=O)c2ccccc2[N+](=O)[O-])sc2cc(S(C)(=O)=O)ccc21` the value was “inactive”; for `Cc1ccc(Oc2cnn(-c3ccccc3)c(=O)c2Br)cc1`, “inactive”; for `c1ccc(-n2ncc3c(N4CCCC4)ncnc32)cc1`, 2510 nM (active).
As to `O=C(c1cc(-c2cccs2)on1)N1CCCCC1`, the Potency was 1000 nM (active).
Regarding `O=C(Nc1nnc(C2CC2)s1)c1cc(Cl)sc1Cl`, the Potency entry was “inactive”.
For `N#CC1(NC(=O)COC(=O)CSc2ccc(F)cc2)CCCCC1` the value was “inactive”; for `O=C(NCCC1=CCCCC1)C1CCN(Cc2cnn(-c3ccccc3)c2-n2cccc2)CC1`, “inactive”.
For `Cc1cc(C)cc(NC(=O)N2CCCCCCC2)c1` the value was “inactive”; for `Cc1ccccc1OCCC(=O)OCC(=O)NCCc1ccc(S(N)(=O)=O)cc1`, “inactive”.
As for `COc1cccc(C(=O)Nc2cc3c(cc2Br)OCCCO3)c1`, the figure is 2820 nM (active); as for `COc1ccc(C2COC(=O)C2=N)c(NC(=O)c2ccccc2)c1` (configuration not stated), “inactive”.
`CN1C(=O)c2ccc(NC(=O)C3CCCCC3)cc2C1=O`: the Potency entry was “inactive”.
As for `CCN(CC)c1ccc(C(=O)N/N=C/c2ccc(N3CCOCC3)cc2)cc1`, the entry is “inactive”.
In the case of `COc1cc(OC)c(N2CC(C(=O)Nc3cc(Cl)ccc3N3CCOCC3)CC2=O)cc1Cl` (configuration not stated), the Potency result is “inactive”.
`CCOc1ccc(S(=O)(=O)N(CC(=O)NCC(F)(F)F)Cc2ccco2)cc1`: the Potency entry is “inactive”.
For `CCN(CC)c1ccc(NC(=O)CN2C(=O)NC3(CCc4ccccc43)C2=O)cc1` (configuration not stated) the value was “inactive”; for `COc1ccc(C2(C)ON(c3ccccc3C(F)(F)F)C2=O)cc1` (configuration not stated), “inactive”; for `O=C(NCCc1ccc(C(F)(F)F)cc1)c1ccc2c(c1)OCO2`, “inactive”.
Consider `COc1ccc(NC(=O)CS(=O)(=O)c2ccccc2)cc1`, for which the Potency result was “inactive”.
For `O=C(Nc1ccc(C2CC2(Cl)Cl)cc1)c1cccc([N+](=O)[O-])c1` (configuration not stated) the value was 2000 nM (active); for `C/C(=N\NS(=O)(=O)c1ccc(Br)cc1)c1cccs1`, “inactive”.
As for `O=c1c(Cl)c(NC2CC2)cnn1-c1ccccc1`, the entry is “inactive”; as for `CCn1nc(C(=O)NNC(=O)C2CSC3(C)CCC(=O)N23)c2ccccc2c1=O` (configuration not stated), “inactive”; as for `COc1ccc(NS(=O)(=O)c2cc(NC(=O)COc3ccccc3F)ccc2OC)cc1`, “inactive”.
Turning to `O=C(CCC(=O)c1ccccc1)NCc1cccc(C(F)(F)F)c1`, the Potency entry is “inactive”.
For `COc1cc2ccccc2cc1C(=O)Nc1ccccc1C` the value was “inactive”.
For `O=C(CN1CCN(S(=O)(=O)/C=C/c2ccccc2)CC1)Nc1ccc(N2CCOCC2)cc1` the value was “inactive”; for `COc1ccccc1-c1cc(C(=O)N2CCCCC2)no1`, 3550 nM (active).
Take `CC(C)c1nc2cc(C(=O)NC(C)c3cnn(C)c3)ccc2o1` (configuration not stated): the Potency result is “inactive”.
As for `Cc1cc(C)cc(NC(=O)C(c2ccccc2)N2CCN(CC(=O)N3CCCC3)CC2)c1` (configuration not stated), the entry is “inactive”.
As for `Cc1ccc(C(CC(=O)O)NC(=O)c2ccc(S(=O)(=O)N3CCCC3)cc2)cc1` (configuration not stated), the entry is “inactive”; as for `Cc1ccc(NC(=O)COC(=O)CN2CCCCCC2=O)c(C)c1`, “inactive”; as for `CCOC(=O)c1cn(CC(=O)Nc2ccc(C(C)C)cc2)nn1`, “inactive”.
For `CCN(CC(=O)Nc1ccc(OC)cc1)C(=O)c1ccc(Cl)c(S(=O)(=O)N2CCCC2)c1` the value was “inactive”; for `Cc1ccc(C(=O)CN2C(=O)NC3(CCOc4ccccc43)C2=O)s1` (configuration not stated), “inactive”.
Regarding `COc1ccc(S(=O)(=O)N2CCOCC2)cc1NC(=O)CSc1cc(C)ccc1C`, the Potency entry was “inactive”.
For `COCCN1CCN(C(=O)c2cc(COc3ccc(F)cc3Cl)on2)CC1` the value was “inactive”; for `CCOC(=O)c1cc2ccccc2n1CC(=O)c1ccccc1`, “inactive”; for `COc1cccc(C(=O)Nc2ccc(N3CCN(C(=O)c4ccco4)CC3)cc2)c1`, “inactive”.
As for `Cc1nc(-c2ccc(NC(=O)c3cccs3)cc2)cs1`, the figure is 355 nM (active); as for `CN1CCN(S(=O)(=O)c2cccc(C(=O)Nc3sccc3C#N)c2)CC1`, “inactive”.
For the molecule `CC(C)(CNC(=O)CNC(=O)C1CCCCC1)N1CCOCC1`, the Potency result is “inactive”.
On to `CC1CCCCC12NC(=O)N(CC(=O)Nc1ccc(S(=O)(=O)Nc3ncccn3)cc1)C2=O` (configuration not stated), for which the Potency entry was “inactive”.
As for `Cc1ccc(-c2cn3cc([N+](=O)[O-])ccc3n2)cc1`, the figure is 501 nM (active); as for `O=C(COC(=O)CNC(=O)C1CCCCC1)NCc1ccccc1`, “inactive”; as for `CSCC[C@H](NC(=O)NC1CCCC1)C(=O)O`, “inactive”.
As for `Cc1ccc(-c2csc(-c3cc(C)on3)n2)cc1`, the entry is “inactive”; as for `CCCN(C(=O)c1nc2nccc(C)n2n1)c1c(N)n(Cc2ccccc2)c(=O)[nH]c1=O`, “inactive”; as for `CCOc1ccccc1-c1cc(C(=O)N2CCOCC2)c2ccccc2n1`, “inactive”.
As for `CC1CCN(C(=O)COC(=O)c2cc(=O)[nH]c3ccccc23)CC1`, the figure is 3550 nM (active); as for `COc1ccc(C(=O)N/N=c2\oc3ccccc3cc2C(N)=O)cc1`, “inactive”; as for `O=C(Nc1ccc(NC(=O)c2ccco2)c(Cl)c1)c1cccc([N+](=O)[O-])c1`, “inactive”.
As for `C=CCN1CCN(C(=O)CCCc2ccccc2)CC1`, the Potency is 316 nM (active).
Regarding `COc1ccc(OC)c(-c2csc(NC(=O)COC(=O)C3CC3)n2)c1`, the Potency result was “inactive”.
For `CN(C)c1ccnc2sc3c(=O)n(Cc4ccccc4)cnc3c12` the value was “inactive”; for `CCCNC(=O)CCc1c(C)nc2c(c(C)nn2-c2ccc(C)cc2)c1C`, “inactive”; for `O=C(c1cnn2ccccc12)N1CCc2ccccc21`, 3160 nM (active).
For `CCCCN(C(=O)c1ccc2ccccc2c1)c1c(N)n(CCCC)c(=O)[nH]c1=O` the value was “inactive”.
For `Cc1cc(/C=C2/NC(=O)NC2=O)c(C)n1-c1cccnc1` the value was “inactive”.
Consider `CCn1c(SCC(=O)Nc2ccc3c(c2)OCCO3)nnc1-c1ccncc1`, for which the Potency result is “inactive”.
As for `Cc1cc(C)cc(-c2nnc(SCC(=O)NC3CC3)o2)c1`, the Potency result is “inactive”.
Regarding `O=C(COC(=O)c1ccccc1Cl)NC1CCCCCCC1`, the Potency entry was “inactive”.
For `Cc1ccc(-c2nc3c(cnn3-c3ccccc3)c(=O)o2)cc1` the value was “inactive”.
As for `O=C(c1cc(-c2ccc(O)cc2)on1)N1CCOCC1`, the figure is 891 nM (active); as for `CC1CN(C(=S)SCC(=O)c2ccccc2)CC(C)O1` (configuration not stated), “inactive”.
As for `Nc1ccc(Nc2cc(O)c3ncccc3c2)cc1`, the entry is “inactive”.
As to `COc1ccc2nc(C)cc(Nc3cccc(C(=O)O)c3)c2c1`, the Potency result was “inactive”.
Consider `Cc1cc(C)nc(Nc2ncn[nH]2)n1`, for which the Potency entry is “inactive”.
For the molecule `CC1CN/C(=C\C(=O)c2ccc(Br)cc2)C(=O)N1` (configuration not stated), the Potency was 891 nM (active).
As for `COc1ccc(OCC(=O)Nc2nnc(-c3ccco3)s2)cc1`, the entry is “inactive”; as for `CC(=O)c1ccc(NC(=O)c2cc(-c3cccs3)on2)cc1`, “inactive”; as for `COc1cc(C(=O)N2C(=O)c3cccc(N)c3C2=O)cc(OC)c1OC`, “inactive”.
As for `Nc1ccn(C2CC(O)C(CO)O2)c(=O)n1` (configuration not stated), the Potency result was “inactive”.
For `CC(C)CNC(=O)C(=O)NCc1ccccc1` the value was “inactive”; for `Cc1nc2ccc(NC(=O)C(F)(F)F)cc2o1`, “inactive”; for `CCc1c(C)nc2cc(-c3cccs3)[nH]n2c1=O`, “inactive”.
As for `CN(C)CCn1c(=S)[nH]c2ccc(Cl)cc2c1=O`, the entry is “inactive”; as for `Cc1ccc(-n2cc3ccc([N+](=O)[O-])cc3n2)cc1`, 794 nM (active); as for `C/C(=N\Nc1ncc(Cl)cc1Cl)c1cccs1`, 1780 nM (active).
As for `O=C(O)CSc1ccc(S(=O)(=O)N2CCCC2)cn1`, the entry is “inactive”.
As to `O=C1C=C(c2cccc(Cl)c2O)C[C@@H](c2ccc(F)cc2)C1`, the Potency result was “inactive”.
For `COCCn1cnnc1SCC(=O)Nc1cccc(S(=O)(=O)N2CCCCC2)c1` the value was “inactive”.
For `Cc1ccc(-n2c(SCC(=O)N3CCC(C(=O)O)CC3)nc3ccccc3c2=O)cc1C` the value was 3550 nM (active); for `COc1ccc(C(=O)NCc2ccc(Cl)cc2)cc1S(=O)(=O)N1CCCC1`, “inactive”.
Take `CCOC(=O)c1c(NC(=O)/C=C/c2ccco2)sc(C)c1C`: the Potency result is “inactive”.
As for `CCc1noc(C)c1C(=O)N1CCN(S(=O)(=O)c2cccc(C(F)(F)F)c2)CC1`, the entry is “inactive”.
Regarding `Cc1ccc2c(CN3CCN(S(=O)(=O)c4ccccc4C(F)(F)F)CC3)cc(=O)oc2c1`, the Potency result was “inactive”.
As for `Cc1cccc(-c2noc(-c3ccc(F)cc3)n2)c1`, the figure is 100 nM (active); as for `COc1cc(C(=O)NNC(=O)CN2C(=O)NC3(CCCC3)C2=O)cc(OC)c1OC`, “inactive”.
